This passage reports efficacy and outcome results from PubChem BioAssay (NCATS).

Entries with a potency or affinity are not part of this list. Active and inactive are the calls of the source. How the calls were made is not given here.
Wherever efficacy is given: 0% is about no effect.

The conditions of the first assay: Ebola virus entry assay, green fluorescence channel.
For `CCCCCCCCCCCCCCCC(=O)OC(C)C`, the efficacy was 10.3% (inactive).

Take `Nc1ccc(S(=O)(=O)Nc2ccc(Cl)nn2)cc1`: the efficacy was -19.3% (inactive).

Take `Nc1ncnc2c1ncn2Cc1c(F)cccc1Cl`: the efficacy was -22.1% (inactive).

With `Cn1cc(S(C)=O)c(=O)c2ccc(F)cc21` (stereo not given), the efficacy was -15.1% (inactive).

As to `CC(C)(N)Cc1ccccc1Cl`, the efficacy is 18% (inactive).

For the compound `Oc1cccc(O)c1`, the efficacy is -18.5% (inactive).

Consider `O=C(O)COc1nn(Cc2ccccc2)c2ccccc12`, for which the efficacy was -8.45% (inactive).

`CCCCCC(C)N` (stereo not given): the efficacy was -23% (inactive).

Regarding `Cc1cc(=O)[nH]c(=S)[nH]1`, the efficacy was -11.2% (inactive).

For `c1ccc2c(c1)CCCC2C1=NCCN1` (stereo not given), the efficacy was -12.9% (inactive).

In the case of `CN1CCC(O)(c2ccc(F)cc2)C(C(=O)c2ccc(F)cc2)C1` (stereo not given), the efficacy is 22.6% (inactive).

Turning to `CC1(C)O[C@@H]2C[C@H]3[C@@H]4C[C@H](F)C5=CC(=O)C=C[C@]5(C)[C@@]4(F)[C@@H](O)C[C@]3(C)[C@]2(C(=O)CO)O1`, the efficacy was 10.5% (inactive).

In the case of `Cc1c(C(=O)O)c(O)cc2c1C(=O)c1c(O)c([C@@H]3O[C@H](CO)[C@@H](O)[C@H](O)[C@H]3O)c(O)c(O)c1C2=O`, the efficacy is -19.5% (inactive).

As to `O=C(CCCl)NCCc1ccccc1`, the efficacy was -10.7% (inactive).

For the compound `N#C[C@H]1C[C@H]2C[C@@H]2N1C(=O)[C@@H](N)C12CC3CC(CC(O)(C3)C1)C2`, the efficacy is -19.1% (inactive).

Consider `CC1c2ccccc2CN1NC(=O)c1ccc(Cl)c(S(N)(=O)=O)c1` (stereo not given), for which the efficacy was 14.8% (inactive).

In the case of `COc1cc(OC)c(C(=O)CCCN2CCCC2)c(OC)c1`, the efficacy is -22.4% (inactive).

On to `COc1ccc(C(=O)CC(=O)c2ccc(C(C)(C)C)cc2)cc1`, for which the efficacy was -14.9% (inactive).

With `CN(C)C(=O)Oc1ccc[n+](C)c1`, the efficacy is 18% (inactive).

In the case of `CCOC(=O)c1ccc(OCCN2C[C@H](O)[C@@H](O)[C@H](O)[C@H]2CO)cc1`, the efficacy was -12.9% (inactive).

For `Cc1nc2ccc(CN(C)c3ccc(C(=O)N[C@@H](CCC(=O)O)C(=O)O)s3)cc2c(=O)[nH]1`, the efficacy is 17.4% (inactive).

Consider `O=C1O[C@H](CO)[C@@H](O)[C@H](O)[C@H]1O`, for which the efficacy is 24.7% (inactive).

For the compound `Cc1cc(C)nc(NS(=O)(=O)c2ccc(N)cc2)n1`, the efficacy was -8.79% (inactive).

As to `CC(=O)O[C@@H]1C(=O)O[C@@H]2[C@H]1OC(=O)[C@@H]2OC(C)=O`, the efficacy was -16.6% (inactive).

Turning to `CCCCCCCCCCCCCCCC(=O)NCCO`, the efficacy was 20.8% (inactive).

Turning to `COc1ccc(-c2cc(=O)c3c(O)cc(O[C@@H]4O[C@H](CO[C@@H]5O[C@@H](C)[C@H](O)[C@@H](O)[C@H]5O)[C@@H](O)[C@H](O)[C@H]4O)cc3o2)cc1O`, the efficacy was -6.57% (inactive).

Turning to `CCCOC(=O)c1ccccc1`, the efficacy was 17.4% (inactive).

`COc1ccc(O)cc1`: the efficacy was 18.3% (inactive).

In the case of `Nc1ccc(/C=C/c2ccc(N)cc2S(=O)(=O)O)c(S(=O)(=O)O)c1`, the efficacy was 21.3% (inactive).

Take `COc1cc(C)c(Cc2cnc(N)nc2N)cc1OC`: the efficacy was -5.94% (inactive).

For `NC(=O)c1cc[n+](CC2=C(C(=O)[O-])N3C(=O)[C@@H](NC(=O)Cc4cccs4)[C@H]3SC2)cc1`, the efficacy is -13.3% (inactive).

As for `CC(C)(Oc1ccc(Cl)cc1)C(=O)OCCCOC(=O)C(C)(C)Oc1ccc(Cl)cc1`, the efficacy was -14% (inactive).

On to `CC(O)CCCCn1c(=O)c2c(ncn2C)n(C)c1=O` (stereo not given), for which the efficacy is 23.8% (inactive).

In the case of `C[C@@H]1CN(c2c(F)c(F)c3c(=O)c(C(=O)O)cn(C4CC4)c3c2F)C[C@H](C)N1`, the efficacy was -15.7% (inactive).

For the compound `NCCc1ccn[nH]1`, the efficacy is 19.8% (inactive).

With `COc1cc2c(Nc3ccc(Br)cc3F)ncnc2cc1OCC1CCN(C)CC1`, the efficacy is 16.7% (inactive).

Turning to `CC(C(=O)O)c1cccc(Oc2ccccc2)c1` (stereo not given), the efficacy was 18.1% (inactive).

For the compound `COc1cc(C=O)ccc1O`, the efficacy was -12.7% (inactive).

For `CSCC[C@H](NC(=O)[C@H](Cc1c[nH]c2ccccc12)NC(=O)CCNC(=O)OC(C)(C)C)C(=O)N[C@@H](CC(=O)O)C(=O)N[C@@H](Cc1ccccc1)C(N)=O`, the efficacy was 9.45% (inactive).

As to `Cc1cc(=O)c2c(O)c3c(O)cc(=O)c4c3c3c(cc(O)c1c23)C(C)(C)C=4O`, the efficacy was -11.2% (inactive).

The conditions of another assay: Ebola virus entry assay, green channel fluorescence.
Regarding `CCCCCCCCCCCCCCCC(=O)OC(C)C`, the compound was classed as inactive.

In the case of `Nc1ccc(S(=O)(=O)Nc2ccc(Cl)nn2)cc1`, the result was inactive.

Consider `Nc1ncnc2c1ncn2Cc1c(F)cccc1Cl`, for which the compound was classed as inactive.

Consider `Cn1cc(S(C)=O)c(=O)c2ccc(F)cc21` (stereo not given), for which the call was inactive.

On to `CC(C)(N)Cc1ccccc1Cl`, for which the compound was called inactive.

As for `Oc1cccc(O)c1`, the compound was classed as inactive.

Take `O=C(O)COc1nn(Cc2ccccc2)c2ccccc12`: the compound was called inactive.

As for `CCCCCC(C)N` (stereo not given), the compound was classed as inactive.

As for `Cc1cc(=O)[nH]c(=S)[nH]1`, the compound was classed as inactive.

In the case of `c1ccc2c(c1)CCCC2C1=NCCN1` (stereo not given), the call was inactive.

As to `CN1CCC(O)(c2ccc(F)cc2)C(C(=O)c2ccc(F)cc2)C1` (stereo not given), the compound was called inactive.

Take `CC1(C)O[C@@H]2C[C@H]3[C@@H]4C[C@H](F)C5=CC(=O)C=C[C@]5(C)[C@@]4(F)[C@@H](O)C[C@]3(C)[C@]2(C(=O)CO)O1`: the result was inactive.

For `Cc1c(C(=O)O)c(O)cc2c1C(=O)c1c(O)c([C@@H]3O[C@H](CO)[C@@H](O)[C@H](O)[C@H]3O)c(O)c(O)c1C2=O`, the compound was called inactive.

Turning to `O=C(CCCl)NCCc1ccccc1`, the call was inactive.

With `N#C[C@H]1C[C@H]2C[C@@H]2N1C(=O)[C@@H](N)C12CC3CC(CC(O)(C3)C1)C2`, the compound was classed as inactive.

On to `CC1c2ccccc2CN1NC(=O)c1ccc(Cl)c(S(N)(=O)=O)c1` (stereo not given), for which the compound was called inactive.

In the case of `COc1cc(OC)c(C(=O)CCCN2CCCC2)c(OC)c1`, the outcome was inactive.

With `COc1ccc(C(=O)CC(=O)c2ccc(C(C)(C)C)cc2)cc1`, the outcome was inactive.

Turning to `CN(C)C(=O)Oc1ccc[n+](C)c1`, the compound was called inactive.

For `CCOC(=O)c1ccc(OCCN2C[C@H](O)[C@@H](O)[C@H](O)[C@H]2CO)cc1`, the outcome was inactive.

`Cc1nc2ccc(CN(C)c3ccc(C(=O)N[C@@H](CCC(=O)O)C(=O)O)s3)cc2c(=O)[nH]1`: the outcome was inactive.

Regarding `O=C1O[C@H](CO)[C@@H](O)[C@H](O)[C@H]1O`, the result was inactive.

As for `Cc1cc(C)nc(NS(=O)(=O)c2ccc(N)cc2)n1`, the outcome was inactive.

Consider `CC(=O)O[C@@H]1C(=O)O[C@@H]2[C@H]1OC(=O)[C@@H]2OC(C)=O`, for which the call was inactive.

Turning to `CCCCCCCCCCCCCCCC(=O)NCCO`, the compound was called inactive.

As for `COc1ccc(-c2cc(=O)c3c(O)cc(O[C@@H]4O[C@H](CO[C@@H]5O[C@@H](C)[C@H](O)[C@@H](O)[C@H]5O)[C@@H](O)[C@H](O)[C@H]4O)cc3o2)cc1O`, the compound was called inactive.

For the compound `CCCOC(=O)c1ccccc1`, the result was inactive.

Regarding `COc1ccc(O)cc1`, the compound was classed as inactive.

Consider `Nc1ccc(/C=C/c2ccc(N)cc2S(=O)(=O)O)c(S(=O)(=O)O)c1`, for which the compound was called inactive.

Turning to `COc1cc(C)c(Cc2cnc(N)nc2N)cc1OC`, the outcome was inactive.

As for `NC(=O)c1cc[n+](CC2=C(C(=O)[O-])N3C(=O)[C@@H](NC(=O)Cc4cccs4)[C@H]3SC2)cc1`, the result was inactive.

`CC(C)(Oc1ccc(Cl)cc1)C(=O)OCCCOC(=O)C(C)(C)Oc1ccc(Cl)cc1`: the compound was called inactive.

For the compound `CC(O)CCCCn1c(=O)c2c(ncn2C)n(C)c1=O` (stereo not given), the call was inactive.

For `C[C@@H]1CN(c2c(F)c(F)c3c(=O)c(C(=O)O)cn(C4CC4)c3c2F)C[C@H](C)N1`, the outcome was inactive.

For the compound `NCCc1ccn[nH]1`, the outcome was inactive.

In the case of `COc1cc2c(Nc3ccc(Br)cc3F)ncnc2cc1OCC1CCN(C)CC1`, the compound was classed as inactive.

Consider `CC(C(=O)O)c1cccc(Oc2ccccc2)c1` (stereo not given), for which the outcome was inactive.

For `COc1cc(C=O)ccc1O`, the compound was called inactive.

For `CSCC[C@H](NC(=O)[C@H](Cc1c[nH]c2ccccc12)NC(=O)CCNC(=O)OC(C)(C)C)C(=O)N[C@@H](CC(=O)O)C(=O)N[C@@H](Cc1ccccc1)C(N)=O`, the outcome was inactive.

On to `Cc1cc(=O)c2c(O)c3c(O)cc(=O)c4c3c3c(cc(O)c1c23)C(C)(C)C=4O`, for which the call was inactive.
